# Assay results published in PubChem BioAssay (EPA / NIEHS).
# Active and inactive are the calls of the source. How the source made its calls: active means hit-call score of the fitted dose curve at least 0.9, where 1 is the maximum; inactive means score below 0.9.
# Read-out: ATP-citrate lyase (ACLY), ACLY (gene 47)
# Test: LTEA_HepaRG_ACLY: Life Technologies and Expression Analysis (LTEA) Assay for ATP-citrate lyase (ACLY) using HepaRG (AID 2283466)
# Conditions: mRNA level, 48 h; actives raise or lower the signal
# Procedure, shortened: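 ACLY mRNA quantified by qRT-PCR on Fluidigm arrays against three housekeeping genes, after 48 h chemical treatment of HepaRG cells (top concentration 100 uM, half-log steps, 0.5% DMSO vehicle). Up- or down-regulation fitted relative to DMSO.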
Structure (SMILES),outcome,AC50
CC1=C2C[C@H]3[C@@H](CC=C4C[C@@H](O)CC[C@@]43C)[C@@H]2CC[C@]12O[C@@H]1C[C@H](C)CN[C@H]1[C@H]2C,inactive,–
CC#Cc1cc(C)nc(Nc2ccccc2)n1,inactive,–
CCC(C)(c1ccc(O)cc1)c1ccc(O)cc1,inactive,–
Cc1ccccc1CO[C@@H]1C[C@@]2(C(C)C)CC[C@]1(C)O2,inactive,–
CCC(=O)O[C@H]1CC[C@H]2[C@@H]3CCC4=CC(=O)CC[C@]4(C)[C@H]3CC[C@]12C,inactive,–
Oc1ccc(Cl)cc1Cl,inactive,–
CCCCCCCCCc1ccc(O)cc1,inactive,–
ClC(Cl)=C(c1ccc(Cl)cc1)c1ccc(Cl)cc1,inactive,–
O=S(=O)(O)C(F)(F)C(F)(F)C(F)(F)C(F)(F)C(F)(F)C(F)(F)F,inactive,–
Cc1cc(O)ccc1Cl,inactive,–
O=C(O)C(F)(F)C(F)(F)C(F)(F)C(F)(F)C(F)(F)C(F)(F)C(F)(F)C(F)(F)F,inactive,–
COS(=O)(=O)OC,inactive,–
N#Cc1ccc(N(CC(N)=O)CC(F)(F)F)cc1C(F)(F)F,inactive,–
CCC(C)(CC)c1cc(NC(=O)c2c(OC)cccc2OC)on1,inactive,–
O=C(N[C@H]1CN2CCC1CC2)c1cc2ccoc2cn1,inactive,–
C1CC2OC2CC1C1CO1 (configuration not stated),inactive,–

Structure (SMILES),outcome,AC50
O=S(=O)(O)C(F)(F)C(F)(F)C(F)(F)C(F)(F)F,inactive,–
O=NN(c1ccccc1)c1ccccc1,inactive,–
NS(=O)(=O)C(F)(F)C(F)(F)C(F)(F)C(F)(F)C(F)(F)C(F)(F)C(F)(F)C(F)(F)F,–,16.4 µM (active)
CC(c1ccc(O)cc1)(c1ccc(O)cc1)c1ccc(O)cc1,–,61.6 µM (active)
C=CC(N)=O,inactive,–
Cc1cc2c3c(c1)C(c1ccccc1)=N[C@@H](NC(=O)c1ccncc1)C(=O)N3CC2,–,74.3 µM (active)
CN(C)CCO,inactive,–
Nn1cnnc1,inactive,–
Cc1cc(-c2ccc(N)c(C)c2)ccc1N,inactive,–
O=C(NC(=O)c1c(F)cccc1F)Nc1cc(Cl)c(OC(F)(F)C(F)F)c(Cl)c1,inactive,–
CN(C)c1nc(=O)n(C2CCCCC2)c(=O)n1C,inactive,–
O=C(O)C(F)(F)C(F)(F)C(F)(F)C(F)(F)C(F)(F)C(F)(F)C(F)(F)C(F)(F)C(F)(F)F,–,76.5 µM (active)
c1cc2ccc3cccc4ccc(c1)c2c34,inactive,–
C=CC(=O)NCNC(=O)C=C,–,12.7 µM (active)
Clc1ccc(C(Cl)(Cl)Cl)cc1,inactive,–
O=C(NC(=O)c1cc(F)c(F)cc1Cl)Nc1cc(F)ccc1N1CCC(C(=O)O)CC1,inactive,–
